From PubChem BioAssay (NCATS) come the findings set out here.

Inconclusive results are not listed. The source holds several records for some structures; these can differ, active in one and inactive in another. Calls of active or inactive are those of the source. Unless noted, calls come from the whole dose curve; as a rule, active = well fitted curve in the direction sought with a large enough effect; inconclusive = small, poorly fitted or top-dose-only effect, or another doubt; inactive = no such curve, though single readings can be large; an effect the other way counts as inactive or inconclusive.

Assay [1] deals with ATPase family AAA domain-containing protein 5 (Homo sapiens) (UniProt Q96QE3). The assay is described as follows: Validation screen for small molecules that inhibit ELG1-dependent DNA repair in human embryonic kidney (HEK293T) cells expressing luciferase-tagged ELG1 (AID 493107). Note: nearly all actives have a fitted effect of over 70% in size. Note: potency is the fitted concentration of half-maximal effect. Summed up:
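Quantitative HTS in HEK293T cells carrying luciferase-tagged ELG1, stimulated with 5-fluorouridine alongside compound for 16 hr. Loss of luciferase signal marks inhibition of ELG1 response.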

Assay [2] deals with Thyrotropin-releasing hormone receptor (Homo sapiens) (UniProt P34981). The assay is described as follows: qHTS for Small Molecule Agonists and Allosteric Enhancers of Human TRH Receptor: Validation Screen for Agonists (AID 493127;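 active = calcium activation more than 3 SD above the typical response in the agonist read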;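 note: intracellular calcium rise by fluo-8 fluorescence before TRH EC20 addition; 0% is about no effect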). As to conditions: TRH receptor agonist cell assay; at 2 µM; stronger effect = higher value. In outline: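 Gq-coupled calcium mobilization in TRHR cells after compound addition, monitored kinetically with fluo-8 dye on an FDSS reader.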
Thyrotropin-releasing hormone receptor (Homo sapiens), sequence (P34981 whole entry, looked up): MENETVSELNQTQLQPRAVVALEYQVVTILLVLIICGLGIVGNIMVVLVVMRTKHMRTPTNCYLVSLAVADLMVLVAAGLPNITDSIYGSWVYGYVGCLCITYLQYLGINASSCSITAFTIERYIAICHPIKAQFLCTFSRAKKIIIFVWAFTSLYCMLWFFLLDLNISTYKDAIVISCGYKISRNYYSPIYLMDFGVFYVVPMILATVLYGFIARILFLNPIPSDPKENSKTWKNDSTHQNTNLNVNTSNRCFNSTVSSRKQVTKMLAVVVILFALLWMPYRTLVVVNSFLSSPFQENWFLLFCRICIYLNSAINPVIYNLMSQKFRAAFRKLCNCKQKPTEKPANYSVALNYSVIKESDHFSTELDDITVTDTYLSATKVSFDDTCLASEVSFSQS
(In qHTS, concentration-response curves come from the screen itself.)

Assay [3] can be described thus: Nrf2 qHTS screen for inhibitors: Validation (AID 493153; active = well fitted inhibition curve with a large enough effect in the main read-out, with a control signal flat, not every such curve was filed as active). To be noted: Potency: luciferase luminescence; viability change: measured here: cytotoxicity max response. Summed up:
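Dose-response validation uses reporter A549 cells with firefly luciferase under an antioxidant response element. Compounds stay on cells 18-24 h at 37°C, and luminescence indicates Nrf2-driven transcription.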

A short description of assay [4]: qHTS for Inhibitors of Cell Surface uPA Generation: Validation Assay (AID 493164).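 Note: RAW 264.7 macrophage cells exposed to compound for 18 h; 0% is about no effect.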 In outline:
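RAW 264.7, 4000 cells/well, o/n plating; cpd 7-pt 1:5 dilution 2.45 nM–38.3 uM final; 18 h, 37 C/5% CO2; ATP-Lite, 5 s luminescence exposure.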

Assay [5] addresses Galactokinase (Homo sapiens) (UniProt P51570). Description: qHTS Validation Assay for Inhibitors of Human Galactokinase (GALK) (AID 493189). Note: 0% is about no effect. In outline:
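GALK (5 nM) with 35 uM ATP and 100 uM galactose in HEPES pH8.0, MgCl2, NaCl, DTT, BSA; 1 h at room temperature. Residual ATP read by Kinase-Glo Plus luminescence after 10 min.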

Assay [6] can be described thus: Validation screen for small molecules that induce DNA re-replication in SW480 colon adenocarcinoma cells (AID 504364). Note: 0% is about no effect. In outline: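 Cells are treated 48 hr with test compound, stained 40 min with Hoechst at 37 C, and scanned for nuclear fluorescence; compounds inducing re-replication increase nuclei with elevated intensity.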
Assay [7] has as its target Peptidyl-prolyl cis-trans isomerase NIMA-interacting 1 (Homo sapiens) (UniProt Q13526). The assay is described as follows: qHTS Validation Assay to Find Inhibitors of Pin1 (AID 504536; active = well fitted inhibition curve with a large enough effect in the polarisation, with a control signal flat, not every such curve was filed as active; the % refers to the polarisation;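 note: 0% = full Pin1 enzyme wells and -100% = no-enzyme wells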). In outline: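 Fluorescence polarization competition: compounds (titration) displace HiFluor-488-labeled Pin1-1b peptide from Pin1 (0.3 uM final) in pH 7.5 HEPES buffer with DTT, 10 min at room temperature; %Activity normalized to no-enzyme wells, curves fitted.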

The target in assay [8] is Phosphoglycerate kinase, glycosomal (Trypanosoma brucei brucei) (UniProt P07378). The assay is described as follows: qHTS Validation Assay to Find Inhibitors of Phosphoglycerate Kinase (AID 504547). Note: potency is the fitted concentration of half-maximal effect. Summed up:
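PGK activity was coupled to GAPDH (100nM final), which generates the unstable substrate 1,3-bisphosphoglycerate in-well. Reactions ran 60 minutes at room temperature in 100mM TEA pH 7.6, 5mM MgCl2, 0.01% Tween-20, then Kinase-Glo Plus luminescence was read.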

Assay [9] concerns the target Ubiquitin carboxyl-terminal hydrolase 1 (Homo sapiens) (UniProt O94782). Description: Inhibitors of USP1/UAF1: Pilot qHTS (AID 504865). Note: nearly all actives have a fitted effect of over 35% in size. Note: potency is the fitted concentration of half-maximal effect. In outline: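 USP1/UAF1 complex (1nM) preincubated with compound 15 min at room temperature, then Ub-Rho substrate (150nM final) added. Fluorescence read kinetically at 480/540 nm, 6 reads every 60 seconds. Buffer: 50mM HEPES pH 7.8, 0.5mM EDTA, 0.1 mg/ml BSA, 1mM TCEP, 0.01% Tween-20.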

For assay [10], the target named is phosphoglycerate mutase (Leishmania major) (UniProt Q4Q090). The assay is described as follows: qHTS Validation Assay to Find Inhibitors of Phosphoglycerate Mutase (AID 504548).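 Note: end-point luminescence from Kinase-GloPlus after the PGAM reaction; series mostly up to about 58 µM; % is set by controls: 0 for no effect and ±100 for the full control effect.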 Summed up: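 Inhibition of L. major PGAM was assessed by Kinase-GloPlus luminescence following a 45-minute room-temperature reaction with enzyme at 1.25nM final.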
phosphoglycerate mutase (Leishmania major), sequence (Q4Q090 1-553): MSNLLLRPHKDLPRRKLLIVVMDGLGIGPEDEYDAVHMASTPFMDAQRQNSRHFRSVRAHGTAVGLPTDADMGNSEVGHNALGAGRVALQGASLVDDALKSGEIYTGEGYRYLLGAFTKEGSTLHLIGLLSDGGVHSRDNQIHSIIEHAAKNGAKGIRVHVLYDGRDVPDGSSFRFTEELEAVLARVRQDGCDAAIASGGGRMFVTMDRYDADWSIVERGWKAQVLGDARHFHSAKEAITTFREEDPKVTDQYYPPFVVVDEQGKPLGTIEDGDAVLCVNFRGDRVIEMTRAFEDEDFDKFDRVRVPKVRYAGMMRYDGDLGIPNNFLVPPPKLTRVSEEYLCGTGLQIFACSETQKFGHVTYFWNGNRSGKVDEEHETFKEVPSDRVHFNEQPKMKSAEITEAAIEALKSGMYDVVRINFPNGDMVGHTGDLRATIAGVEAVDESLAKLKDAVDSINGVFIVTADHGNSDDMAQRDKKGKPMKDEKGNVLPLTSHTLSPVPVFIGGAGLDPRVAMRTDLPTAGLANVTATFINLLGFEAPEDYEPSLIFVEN

Ubiquitin carboxyl-terminal hydrolase 1 (Homo sapiens), sequence (O94782 whole entry, looked up): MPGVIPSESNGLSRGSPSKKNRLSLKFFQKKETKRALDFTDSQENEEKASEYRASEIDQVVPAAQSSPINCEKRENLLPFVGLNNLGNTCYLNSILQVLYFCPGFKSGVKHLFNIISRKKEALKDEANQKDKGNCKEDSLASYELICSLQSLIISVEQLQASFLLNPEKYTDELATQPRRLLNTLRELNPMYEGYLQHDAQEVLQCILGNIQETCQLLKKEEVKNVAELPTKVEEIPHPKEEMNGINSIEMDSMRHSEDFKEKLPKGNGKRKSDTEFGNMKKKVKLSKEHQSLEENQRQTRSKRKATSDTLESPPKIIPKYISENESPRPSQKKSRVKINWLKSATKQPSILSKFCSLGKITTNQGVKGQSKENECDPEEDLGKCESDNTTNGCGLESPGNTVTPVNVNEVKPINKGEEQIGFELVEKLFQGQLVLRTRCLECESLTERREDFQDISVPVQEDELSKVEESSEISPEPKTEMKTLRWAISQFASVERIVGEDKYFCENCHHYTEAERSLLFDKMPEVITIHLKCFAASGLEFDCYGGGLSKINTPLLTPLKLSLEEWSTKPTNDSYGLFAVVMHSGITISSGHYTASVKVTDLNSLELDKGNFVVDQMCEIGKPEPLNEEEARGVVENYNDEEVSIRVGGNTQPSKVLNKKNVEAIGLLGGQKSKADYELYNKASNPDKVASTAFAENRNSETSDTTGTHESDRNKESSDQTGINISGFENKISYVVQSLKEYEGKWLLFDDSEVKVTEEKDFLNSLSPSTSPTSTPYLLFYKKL
Phosphoglycerate kinase, glycosomal (Trypanosoma brucei brucei), sequence (P07378 whole entry, looked up): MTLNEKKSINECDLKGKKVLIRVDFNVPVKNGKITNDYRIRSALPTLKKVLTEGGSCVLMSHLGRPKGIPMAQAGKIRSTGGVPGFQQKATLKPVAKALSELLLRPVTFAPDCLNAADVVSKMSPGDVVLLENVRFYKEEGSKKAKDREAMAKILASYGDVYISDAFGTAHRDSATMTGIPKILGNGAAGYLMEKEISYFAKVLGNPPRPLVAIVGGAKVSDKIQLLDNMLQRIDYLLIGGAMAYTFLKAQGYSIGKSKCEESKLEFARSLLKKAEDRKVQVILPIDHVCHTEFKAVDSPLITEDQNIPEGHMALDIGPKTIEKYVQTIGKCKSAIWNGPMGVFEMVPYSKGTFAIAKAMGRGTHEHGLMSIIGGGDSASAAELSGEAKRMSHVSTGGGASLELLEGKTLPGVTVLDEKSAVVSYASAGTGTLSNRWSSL
ATPase family AAA domain-containing protein 5 (Homo sapiens), sequence (Q96QE3 whole entry, looked up, the tested form may be a part): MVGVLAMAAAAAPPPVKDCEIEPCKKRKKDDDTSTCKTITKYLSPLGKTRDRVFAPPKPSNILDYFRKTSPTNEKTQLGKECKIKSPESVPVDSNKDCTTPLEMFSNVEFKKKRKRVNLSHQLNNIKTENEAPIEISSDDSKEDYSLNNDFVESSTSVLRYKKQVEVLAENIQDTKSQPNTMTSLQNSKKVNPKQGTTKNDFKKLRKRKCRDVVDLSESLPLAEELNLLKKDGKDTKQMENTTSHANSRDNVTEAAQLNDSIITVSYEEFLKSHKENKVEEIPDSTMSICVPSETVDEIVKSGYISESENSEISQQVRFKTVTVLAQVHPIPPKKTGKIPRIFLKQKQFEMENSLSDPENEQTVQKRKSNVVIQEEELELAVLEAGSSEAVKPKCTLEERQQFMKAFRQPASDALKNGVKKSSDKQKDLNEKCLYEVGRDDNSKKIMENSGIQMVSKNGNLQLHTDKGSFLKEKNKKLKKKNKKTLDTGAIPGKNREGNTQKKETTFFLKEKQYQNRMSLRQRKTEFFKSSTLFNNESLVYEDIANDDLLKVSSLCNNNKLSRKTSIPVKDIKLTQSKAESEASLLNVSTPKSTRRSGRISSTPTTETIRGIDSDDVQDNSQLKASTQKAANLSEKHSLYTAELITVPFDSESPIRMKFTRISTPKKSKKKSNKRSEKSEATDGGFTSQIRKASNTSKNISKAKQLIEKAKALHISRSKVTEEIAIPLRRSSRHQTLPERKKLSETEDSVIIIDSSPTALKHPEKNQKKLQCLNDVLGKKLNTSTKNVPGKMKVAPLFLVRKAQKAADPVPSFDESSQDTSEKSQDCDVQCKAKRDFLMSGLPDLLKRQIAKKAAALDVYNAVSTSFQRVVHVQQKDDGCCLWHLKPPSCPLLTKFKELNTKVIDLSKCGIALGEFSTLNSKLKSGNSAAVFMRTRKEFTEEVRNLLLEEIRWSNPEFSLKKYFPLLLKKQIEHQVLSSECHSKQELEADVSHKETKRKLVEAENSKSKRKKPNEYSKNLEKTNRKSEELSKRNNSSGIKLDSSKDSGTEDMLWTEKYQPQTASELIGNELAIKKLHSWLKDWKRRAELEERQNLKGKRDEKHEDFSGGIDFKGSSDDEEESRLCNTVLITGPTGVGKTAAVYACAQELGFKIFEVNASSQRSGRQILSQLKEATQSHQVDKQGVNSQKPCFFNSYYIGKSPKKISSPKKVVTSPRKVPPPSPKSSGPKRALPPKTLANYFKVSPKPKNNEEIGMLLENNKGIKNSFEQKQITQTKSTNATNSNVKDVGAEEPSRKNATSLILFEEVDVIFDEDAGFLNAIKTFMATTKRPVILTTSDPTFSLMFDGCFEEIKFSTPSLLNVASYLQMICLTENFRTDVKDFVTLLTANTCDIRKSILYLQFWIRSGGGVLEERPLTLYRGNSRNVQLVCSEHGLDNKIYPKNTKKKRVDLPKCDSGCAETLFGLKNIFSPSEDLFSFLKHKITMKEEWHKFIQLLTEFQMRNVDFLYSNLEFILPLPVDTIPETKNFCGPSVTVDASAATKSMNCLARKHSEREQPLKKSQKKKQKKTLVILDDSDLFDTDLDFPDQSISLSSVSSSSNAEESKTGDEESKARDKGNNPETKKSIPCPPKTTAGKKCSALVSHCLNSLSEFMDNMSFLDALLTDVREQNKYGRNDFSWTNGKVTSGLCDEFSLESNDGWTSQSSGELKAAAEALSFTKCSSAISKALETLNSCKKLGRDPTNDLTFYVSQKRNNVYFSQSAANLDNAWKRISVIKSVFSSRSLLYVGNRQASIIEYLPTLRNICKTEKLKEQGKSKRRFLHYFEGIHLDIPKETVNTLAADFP
Galactokinase (Homo sapiens), sequence (P51570 whole entry, looked up): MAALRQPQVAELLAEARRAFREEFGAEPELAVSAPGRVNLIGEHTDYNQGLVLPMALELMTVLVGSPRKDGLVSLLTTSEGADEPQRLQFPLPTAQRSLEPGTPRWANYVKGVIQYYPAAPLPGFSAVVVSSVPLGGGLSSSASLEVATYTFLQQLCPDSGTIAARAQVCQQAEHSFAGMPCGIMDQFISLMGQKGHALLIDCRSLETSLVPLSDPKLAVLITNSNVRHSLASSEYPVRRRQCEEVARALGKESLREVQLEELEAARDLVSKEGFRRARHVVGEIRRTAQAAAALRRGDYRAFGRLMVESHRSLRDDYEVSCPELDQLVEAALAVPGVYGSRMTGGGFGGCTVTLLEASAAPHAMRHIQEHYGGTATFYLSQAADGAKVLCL
Peptidyl-prolyl cis-trans isomerase NIMA-interacting 1 (Homo sapiens), sequence (Q13526 whole entry, looked up): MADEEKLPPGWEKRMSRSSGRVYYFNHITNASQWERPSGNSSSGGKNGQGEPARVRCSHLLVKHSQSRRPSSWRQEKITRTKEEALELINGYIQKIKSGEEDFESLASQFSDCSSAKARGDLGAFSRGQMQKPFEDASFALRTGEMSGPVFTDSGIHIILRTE

With `CN(C)c1nc(N(C)C)nc(N(C)C)n1`, the Potency entry in assay [1], in [3], in [5], in assay [6], in assay [7] and in [8] was “inactive” in each case. Also, the Potency entry in assay [9] is “inactive”. In addition, in [2], the activation is 0.188% (inactive). Also, the viability change in assay [3] was found to be 0%. In assay [4], the outcome was inactive.
As for `NC(=O)NO`, the Potency entry in assay [1], in [3], in [5], in assay [6], in assay [7] and in assay [8] was “inactive” in each case. For the same compound, the Potency entry in assay [9] is “inactive”. The activation in [2] was 1.12% (inactive). Also, the viability change in assay [3] is -1.36%. For the same compound, the compound was called inactive in assay [4] and in assay [10].
On to `CC1COc2c(N3CCN(C)CC3)c(F)cc3c(=O)c(C(=O)O)cn1c23` (stereo not given), for which the Potency entry in assay [1], in assay [3], in [5], in assay [6], in assay [7] and in assay [8] was “inactive” each time. For the same compound, the Potency entry in assay [9] is “inactive”. Moreover, in assay [2], the activation is 1% (inactive). Also, in assay [3], the viability change turned out to be 6.09%. In addition, the outcome in assay [4] was inactive.
With `CN(C)CCC=C1c2ccccc2C=Cc2ccccc21`, the Potency result in assay [1], in [3], in assay [5], in assay [6], in assay [7] and in assay [9] was “inactive” each time. The activation in [2] is 1.69% (inactive). Further, the viability change in assay [3] is 1.79%. Also, the compound was classed as inactive in assay [4] and in assay [10].
In the case of `NCCc1cnc[nH]1`, the Potency result in assay [1], in assay [3], in [5], in [6], in assay [7] and in assay [8] was “inactive” each time. For the same compound, the activation in assay [2] was 1.06% (inactive). Moreover, in assay [3], the viability change stood at 1.05%. Also, the result in assay [4] was inactive. Besides, the Potency in assay [9] was 44.7 µM (active) and inactive.
Turning to `Nc1nnc(-c2cccc(Cl)c2Cl)c(N)n1`, the Potency entry in assay [1], in assay [3], in [5], in [6], in [7] and in assay [9] was “inactive” in each case. In addition, the activation in assay [2] was 0.938% (inactive). In assay [3], the viability change is -4.23%. Also, in [4], the compound was classed as inactive.
For `Cc1cc(C(C)(C)C)c(O)c(C)c1CC1=NCCN1`, the Potency entry in [1], in assay [3], in assay [5], in [6], in [7] and in assay [9] was “inactive” throughout. Moreover, the activation in [2] was 1.19% (inactive). Besides, the viability change in [3] amounted to 1.24%. Also, the call in assay [4] and in assay [10] was inactive.
On to `NC(=O)OCC(COC(N)=O)c1ccccc1`, for which the Potency result in assay [1], in assay [3], in assay [5], in assay [6], in assay [7] and in assay [8] was “inactive” each time. Also, the Potency entry in assay [9] is “inactive”. For the same compound, the activation in [2] was 0.5% (inactive). In addition, the viability change in [3] is 2.5%. Also, in [4], the call was inactive.
With `CC(CCc1ccc(O)cc1)NCCc1ccc(O)c(O)c1` (stereo not given), the Potency entry in assay [1], in assay [3], in [5], in [6], in assay [7] and in assay [8] was “inactive” in each case. The Potency entry in assay [9] was “inactive”. Also, the activation in assay [2] was 1.06% (inactive). Besides, in assay [3], the viability change turned out to be 2.92%. Further, the outcome in assay [4] and in [10] was inactive.
Regarding `Nc1nc2c(ncn2COC(CO)CO)c(=O)[nH]1`, the Potency result in assay [1], in [3], in [5], in assay [6], in assay [7] and in assay [9] was “inactive” throughout. Further, the activation in assay [2] was 0.625% (inactive). For the same compound, the viability change in [3] was found to be 2.85%. In assay [4], the result was inactive.
`CCC1(C)CC(=O)NC1=O` (stereo not given): the Potency entry in assay [1], in assay [3], in assay [5], in [6], in [7] and in assay [8] was “inactive” throughout. Further, the Potency entry in [9] is “inactive”. The activation in [2] is 1.44% (inactive). The viability change in [3] came out at 4.35%. Also, the outcome in [4] and in assay [10] was inactive.
For the compound `C[C@](N)(Cc1ccc(O)c(O)c1)C(=O)O`, the Potency result in [1], in assay [3], in assay [5], in assay [6], in assay [7] and in [9] was “inactive” throughout. Also, the activation in assay [2] is 1.25% (inactive). Besides, in assay [3], the viability change worked out at 0.569%. Besides, the compound was classed as inactive in [4]. The Potency in [8] was 2.13 µM (active).
In the case of `CC(C(=O)O)c1cccc(C(=O)c2ccccc2)c1` (stereo not given), the Potency entry in [1], in [3], in assay [5], in [6], in [7] and in assay [9] was “inactive” in each case. The activation in [2] was 1.12% (inactive). The viability change in [3] was -3.76%. The compound was classed as inactive in assay [4] and in [10].
`CCCNCC(O)COc1ccccc1C(=O)CCc1ccccc1` (stereo not given): the Potency result in assay [1], in assay [5], in assay [6], in assay [7] and in [8] was “inactive” each time. Moreover, in assay [2], the activation is 4% (inactive). Further, the compound was called inactive in assay [4] and in assay [10].
Take `Cn1c(=O)c2[nH]cnc2n(C)c1=O`: the Potency result in assay [1], in assay [3], in assay [5], in [6] and in assay [7] was “inactive” in each case. Besides, the activation in assay [2] is 0.688% (inactive). In addition, the viability change in assay [3] is 0.231%. Further, the call in assay [4] and in assay [10] was inactive.
As for `O=C1c2c(O)ccc(O)c2C(=O)c2c(NCCNCCO)ccc(NCCNCCO)c21`, in assay [1], the Potency is 4.61 µM (active). For the same compound, the activation in [2] was 0.938% (inactive). In addition, the result in assay [4] was inactive. Further, the Potency result in assay [5], in assay [6] and in assay [7] was “inactive” throughout.
For the compound `Cn1ccc2cc3c(cc21)CCN3C(=O)Nc1cccnc1`, the Potency result in assay [1], in assay [3], in assay [5], in [6] and in assay [7] was “inactive” each time. Besides, the activation in assay [2] was 0.875% (inactive). Moreover, the viability change in [3] was -2.16%. Moreover, the outcome in [4] and in [10] was inactive.
Consider `O=c1[nH]cc(F)c(=O)[nH]1`, for which the Potency result in assay [1], in assay [5], in assay [6], in [7], in [8] and in [9] was “inactive” each time. In addition, the activation in assay [2] is 0.812% (inactive). Further, in assay [4], the result was inactive.
For the compound `N[C@@H](Cc1c[nH]c2ccc(O)cc12)C(=O)O`, the Potency result in assay [1], in [3], in [5], in [6], in [7] and in [9] was “inactive” in each case. Further, the activation in assay [2] is 0.125% (inactive). In assay [3], the viability change was -8.24%. In addition, in [4], the result was inactive.
